We go through 39 compounds from PubChem BioAssay (NCI).

Compounds without any hit were thinned out: in the full panel of roughly 83,000, 20% have a hit.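 Percent growth is the endpoint: 0 to 100 indicates growth inhibition (40 means 60% inhibition), 0 means no net growth, and negative values indicate cell death.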 Active and inactive are the calls of the source. Rule for the calls: active = growth percent below 10; inactive = the rest.

The subject of the first assay is SF-539 CNS. The assay is described as follows: NCI-60 one-dose screen, 48 h (100 = growth as untreated, 0 = no growth, -100 = all killed). The conditions noted are these: 10 µM unless noted.
`Cc1nc2cncc(C#Cc3cncc(C(=O)Nc4ccc(CN5CCN(C)CC5)c(C(F)(F)F)c4)c3)c2nc1C`: the growth was -41.9% (active).

Turning to `CCN(CC)CCC(CNc1c2ccc(Cl)cc2nc2ccc(OC)cc12)c1ccccc1` (stereo not drawn), the growth was -79.6% (active).

Take `Cc1csc(NC(c2ccc(Br)cc2)c2c(C)nc3ccccn23)n1` (stereo not drawn): the growth was 101% (inactive).

Regarding `O=C(NCCCNc1nccc(-n2ccc3cccnc32)n1)c1c(F)cccc1F`, the growth was 97.9% (inactive).

With `COc1ccc(/C=C\c2cc(OC)c(OC)c(OC)c2)cc1OC(=O)c1cccc(Cn2cc(CCOC(=O)c3cccc(Cn4nnc5c4C(=O)c4ccccc4C5=O)c3)nn2)c1`, the growth is -22.5% (active).

Turning to `O=C(Nc1ccc(NCCN2CCOCC2)nc1)c1ccc([N+](=O)[O-])cc1`, the growth was 95.6% (inactive).

On to `CCOC(=O)C1C(=O)C=C(c2ccc(OC)cc2)CC1c1sc(N(C)Cc2ccccc2)nc1Cl` (stereo not drawn), for which the growth was 84.7% (inactive).

For `NC(=S)N/N=C(/CCN1CCCC1)CC(C1=C(O)C2=CCCCC2OC1=O)c1ccccc1` (stereo not drawn), the growth was 95.4% (inactive).

`O=C(NNC(=O)N1c2ccccc2C=Cc2ccccc21)c1ccccc1`: the growth is 102% (inactive).

As to `Cc1ccc(S(=O)(=O)n2cc(C(=O)C(=O)Nc3ccncc3)c3ccccc32)cc1`, the growth was 15% (inactive).

As for `COc1ccc(C2=C(c3cc(OC)c(OC)c(OC)c3)C(=O)CC2)cc1`, the growth is 0.222% (active).

In the case of `Cn1ccc(Nc2nccc(Oc3ccc(C(=O)Nc4cccc(F)c4)c(Cl)c3)n2)c1`, the growth is 84.9% (inactive).

With `CCOc1cc2c(Cl)ncnc2c(OCC)c1OCC`, the growth is 92.5% (inactive).

With `NC(N)=Nc1nc2ccccc2o1`, the growth is 96.2% (inactive).

Regarding `CC(C)CC1NC(C)(C)CO1` (stereo not drawn), the growth was 126% (inactive).

`COc1cc(/C=N\NC(=O)CN2CCN(c3cc4c(cc3F)c(=O)c(C(=O)N/N=C/c3cc(OC)c(OC)c(OC)c3)cn4C3CC3)CC2)cc(OC)c1OC`: the growth was -68.2% (active).

On to `COc1ccc(-c2nc3sc(-c4cc(OC)c(OC)c(OC)c4)nn3c2/C=C2/C(=O)Nc3ccc(F)cc32)cc1`, for which the growth is 97.7% (inactive).

For `Nc1cccc(-c2nc3sccn3c2-c2ccnc(NCCNS(=O)(=O)c3ccc(C(F)(F)F)cc3)n2)c1`, the growth is 32% (inactive).

Consider `COc1ccc(-c2ccc(-c3ccc(C(=N)N)s3)s2)cc1Cl`, for which the growth was 65.7% (inactive).

`NC(=O)c1c(NC(=S)Nc2ccc(OC(F)(F)F)cc2)sc2c1CCC1(C2)OCCO1`: the growth was 99% (inactive).

As to `COc1ccc2[nH]c(C(=O)OCc3ccc4c(Cl)cc(Cl)c(O)c4n3)cc2c1`, the growth is -96.4% (active).

On to `CCO/C=N/C1=C(C#N)C(c2ccc(Cl)cc2)c2c(c3ccccc3n(C)c2=O)O1` (stereo not drawn), for which the growth was 72.2% (inactive).

`COc1ccc(S(=O)(=O)Nc2cc(/C=C\c3cc(OC)c(OC)c(OC)c3)cc(OC)c2OC)cc1`: the growth was 0.203% (active).

`CCCCNC(=O)Oc1ccc(/C(=C(\C)c2ccccc2)c2ccc(OCCN(CC)CC)cc2)cc1`: the growth is 48.3% (inactive).

Consider `COc1ccc(S(=O)(=O)n2cc(C(=O)C(=O)Nc3ccncc3)c3ccccc32)cc1F`, for which the growth was 69.1% (inactive).

Turning to `CC(C)(C)n1cc(-c2ccnc(NCCCNS(=O)(=O)c3ccc(Br)cc3)c2)c(-c2cccc(O)c2)n1`, the growth is 15.7% (inactive).

With `O=Nc1c(-c2cccc([N+](=O)[O-])c2)nc2ncccn12`, the growth is 91% (inactive).

With `O=C1/C(=C/c2ccc([N+](=O)[O-])cc2)CN(C(=O)CCN2CCC(=NO)CC2)C/C1=C\c1ccc([N+](=O)[O-])cc1`, the growth was -42.8% (active).

For the compound `CCOC(=O)C1=C(C)NC(C)=C(C(=O)OCC)C1(C)C`, the growth is 91.7% (inactive).

Regarding `CCCCN(CCCC)C(=N)c1ccnc2ccccc12`, the growth is 113% (inactive).

Regarding `C1=Cc2ccccc2N(c2nnc(-c3ccccc3)o2)c2ccccc21`, the growth is 103% (inactive).

`CCCCCCCCCCCCCCCCCCNC(=O)[C@H]1CSC(c2ccc(OC)cc2O)N1` (stereo partly drawn): the growth is 66% (inactive).

As to `COc1ccc(C(=O)c2cc(OC)c3c(c2)OCO3)cc1O`, the growth was 6.91% (active).

Turning to `COc1ccc(-c2cc(-c3ccccc3)nc(SCCCC(=O)NO)n2)cc1OC`, the growth is 14.8% (inactive).

Consider `CCOC(=O)C1CCNC(=O)C1=O` (stereo not drawn), for which the growth is 112% (inactive).

Turning to `COc1ccc(Nc2[nH]n3c(=O)cc(-c4ccccc4)nc3c2C(=O)Nc2ccc(C)cc2)c(OC)c1`, the growth is 81% (inactive).

Take `COc1ccc(-c2cn(-c3cccc(C(=O)/C=C/c4cc(OC)c(OC)c(OC)c4)c3)c(=O)[nH]2)cc1OC`: the growth was 76.5% (inactive).

Regarding `Cc1ccc(S(=O)(=O)NC(=O)n2cc(-c3ccncc3)c(-c3ccc(Cl)c(O)c3)n2)cc1`, the growth was 92.1% (inactive).

`COC(=O)C1CCCN1C(=O)[C@@H]1CCCN1C(=O)[C@H](Cc1c[nH]c2ccccc12)NC(=S)Nc1cc(C(F)(F)F)cc(C(F)(F)F)c1` (stereo partly drawn): the growth was 55.4% (inactive).

The subject of another assay is UACC-257 melanoma. The description is as above. The conditions noted are these: 10 µM unless noted.
Consider `Cc1nc2cncc(C#Cc3cncc(C(=O)Nc4ccc(CN5CCN(C)CC5)c(C(F)(F)F)c4)c3)c2nc1C`, for which the growth was 14% (inactive).

On to `CCN(CC)CCC(CNc1c2ccc(Cl)cc2nc2ccc(OC)cc12)c1ccccc1` (stereo not drawn), for which the growth was -91.1% (active).

`Cc1csc(NC(c2ccc(Br)cc2)c2c(C)nc3ccccn23)n1` (stereo not drawn): the growth is 76.1% (inactive).

As to `O=C(NCCCNc1nccc(-n2ccc3cccnc32)n1)c1c(F)cccc1F`, the growth was 113% (inactive).

Regarding `COc1ccc(/C=C\c2cc(OC)c(OC)c(OC)c2)cc1OC(=O)c1cccc(Cn2cc(CCOC(=O)c3cccc(Cn4nnc5c4C(=O)c4ccccc4C5=O)c3)nn2)c1`, the growth was 67.3% (inactive).

Regarding `O=C(Nc1ccc(NCCN2CCOCC2)nc1)c1ccc([N+](=O)[O-])cc1`, the growth is 93.1% (inactive).

`CCOC(=O)C1C(=O)C=C(c2ccc(OC)cc2)CC1c1sc(N(C)Cc2ccccc2)nc1Cl` (stereo not drawn): the growth is 91.2% (inactive).

As to `NC(=S)N/N=C(/CCN1CCCC1)CC(C1=C(O)C2=CCCCC2OC1=O)c1ccccc1` (stereo not drawn), the growth was 73.1% (inactive).

Take `O=C(NNC(=O)N1c2ccccc2C=Cc2ccccc21)c1ccccc1`: the growth is 108% (inactive).

As to `Cc1ccc(S(=O)(=O)n2cc(C(=O)C(=O)Nc3ccncc3)c3ccccc32)cc1`, the growth is 63.3% (inactive).

Turning to `COc1ccc(C2=C(c3cc(OC)c(OC)c(OC)c3)C(=O)CC2)cc1`, the growth was 65.4% (inactive).

For `Cn1ccc(Nc2nccc(Oc3ccc(C(=O)Nc4cccc(F)c4)c(Cl)c3)n2)c1`, the growth was 79.5% (inactive).

Consider `CCOc1cc2c(Cl)ncnc2c(OCC)c1OCC`, for which the growth is -17% (active).

Regarding `NC(N)=Nc1nc2ccccc2o1`, the growth was 121% (inactive).

Take `CC(C)CC1NC(C)(C)CO1` (stereo not drawn): the growth is 112% (inactive).

On to `COc1cc(/C=N\NC(=O)CN2CCN(c3cc4c(cc3F)c(=O)c(C(=O)N/N=C/c3cc(OC)c(OC)c(OC)c3)cn4C3CC3)CC2)cc(OC)c1OC`, for which the growth is 22.2% (inactive).

As to `COc1ccc(-c2nc3sc(-c4cc(OC)c(OC)c(OC)c4)nn3c2/C=C2/C(=O)Nc3ccc(F)cc32)cc1`, the growth was -25% (active).

As for `Nc1cccc(-c2nc3sccn3c2-c2ccnc(NCCNS(=O)(=O)c3ccc(C(F)(F)F)cc3)n2)c1`, the growth was 65% (inactive).

Regarding `COc1ccc(-c2ccc(-c3ccc(C(=N)N)s3)s2)cc1Cl`, the growth was 106% (inactive).

For `NC(=O)c1c(NC(=S)Nc2ccc(OC(F)(F)F)cc2)sc2c1CCC1(C2)OCCO1`, the growth was 97.1% (inactive).

For `COc1ccc2[nH]c(C(=O)OCc3ccc4c(Cl)cc(Cl)c(O)c4n3)cc2c1`, the growth was -77.3% (active).

Take `CCO/C=N/C1=C(C#N)C(c2ccc(Cl)cc2)c2c(c3ccccc3n(C)c2=O)O1` (stereo not drawn): the growth is 90.3% (inactive).

In the case of `COc1ccc(S(=O)(=O)Nc2cc(/C=C\c3cc(OC)c(OC)c(OC)c3)cc(OC)c2OC)cc1`, the growth is 51.3% (inactive).

Regarding `CCCCNC(=O)Oc1ccc(/C(=C(\C)c2ccccc2)c2ccc(OCCN(CC)CC)cc2)cc1`, the growth is 19.3% (inactive).

Consider `COc1ccc(S(=O)(=O)n2cc(C(=O)C(=O)Nc3ccncc3)c3ccccc32)cc1F`, for which the growth was 105% (inactive).

As for `CC(C)(C)n1cc(-c2ccnc(NCCCNS(=O)(=O)c3ccc(Br)cc3)c2)c(-c2cccc(O)c2)n1`, the growth is 9.16% (active).

Consider `O=Nc1c(-c2cccc([N+](=O)[O-])c2)nc2ncccn12`, for which the growth was 79.3% (inactive).

For the compound `O=C1/C(=C/c2ccc([N+](=O)[O-])cc2)CN(C(=O)CCN2CCC(=NO)CC2)C/C1=C\c1ccc([N+](=O)[O-])cc1`, the growth is -4.87% (active).

For the compound `CCOC(=O)C1=C(C)NC(C)=C(C(=O)OCC)C1(C)C`, the growth was 96.3% (inactive).

For `CCCCN(CCCC)C(=N)c1ccnc2ccccc12`, the growth was 66.2% (inactive).

For the compound `C1=Cc2ccccc2N(c2nnc(-c3ccccc3)o2)c2ccccc21`, the growth was 111% (inactive).

As for `CCCCCCCCCCCCCCCCCCNC(=O)[C@H]1CSC(c2ccc(OC)cc2O)N1` (stereo partly drawn), the growth was 88.3% (inactive).

Turning to `COc1ccc(C(=O)c2cc(OC)c3c(c2)OCO3)cc1O`, the growth was 65.6% (inactive).

In the case of `COc1ccc(-c2cc(-c3ccccc3)nc(SCCCC(=O)NO)n2)cc1OC`, the growth is -18.2% (active).

Turning to `CCOC(=O)C1CCNC(=O)C1=O` (stereo not drawn), the growth was 126% (inactive).

As for `COc1ccc(Nc2[nH]n3c(=O)cc(-c4ccccc4)nc3c2C(=O)Nc2ccc(C)cc2)c(OC)c1`, the growth was 85.4% (inactive).

As to `COc1ccc(-c2cn(-c3cccc(C(=O)/C=C/c4cc(OC)c(OC)c(OC)c4)c3)c(=O)[nH]2)cc1OC`, the growth was 80.1% (inactive).

With `Cc1ccc(S(=O)(=O)NC(=O)n2cc(-c3ccncc3)c(-c3ccc(Cl)c(O)c3)n2)cc1`, the growth is 99.4% (inactive).

On to `COC(=O)C1CCCN1C(=O)[C@@H]1CCCN1C(=O)[C@H](Cc1c[nH]c2ccccc12)NC(=S)Nc1cc(C(F)(F)F)cc(C(F)(F)F)c1` (stereo partly drawn), for which the growth was 62.4% (inactive).
